Potency and outcome data for 37 compounds are collected here from PubChem BioAssay (Tox21).

Several values for one entry are separate records, joined by “and”; a condition that tells them apart may be missing. Equal values may be shown once. Results filed as inconclusive are left out. Entries that show only a call come without a potency. Activity calls are given as the source filed them. Calls come from the whole dose curve; as a rule, active = well fitted curve in the direction sought with a large enough effect in the repeat runs; inconclusive = weak or mixed curves; inactive = no such curve, though single readings can be large; an effect the other way counts as inactive or inconclusive.

One assay is described as follows: qHTS assay to identify small molecule agonists of the retinoic acid receptor (RAR) signaling pathway (AID 1159553). Note: potency is the fitted concentration of half-maximal effect. The following applies: C3RL4 RARE luciferase reporter, agonist, 6 h; series mostly up to 73.3 µM. In short, it runs like this:
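Luminescence from a RARE-driven luciferase reporter in C3RL4 cells served as the read-out, measured after 30 min with detection reagent at room temperature. Compounds in DMSO were applied for 6 hr at 37 C following overnight seeding.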
On the technique in general: Quantitative high-throughput screening tests each substance at several concentrations.
Consider `CCOC(=O)C1(c2ccccc2)CCN(CCC(C#N)(c2ccccc2)c2ccccc2)CC1`, for which the Potency result is “inactive”.

`FC(Cl)(Cl)Cl`: the Potency entry is “inactive”.

`CC(C)CC(C)(c1ccc(O)cc1)c1ccc(O)cc1`: the Potency entry was “inactive”.

On to `CC(=O)Nc1ccc2c(c1)Cc1ccccc1-2`, for which the Potency was 6.21 µM (active).

For the compound `Cc1c(Cl)c(=O)oc2cc(OP(=O)(OCCCl)OCCCl)ccc12`, the Potency entry was “inactive”.

With `CC(C)[C@H](C(=O)OC(C#N)c1cccc(Oc2ccccc2)c1)c1ccc(OC(F)F)cc1` (stereo partly specified), the Potency result is “inactive”.

As to `CCOC(=O)OC1=C(c2cc(C)ccc2C)C(=O)NC12CCC(OC)CC2` (stereo unspecified), the Potency entry was “inactive”.

For the compound `C[C@H]1CC[C@@H]2[C@@H](C)[C@H]3[C@H](C[C@H]4[C@@H]5CC=C6CC(O[C@@H]7O[C@H](CO)[C@H](O)[C@H](O[C@@H]8O[C@H](CO)[C@@H](O)[C@H](O)[C@H]8O)[C@H]7O[C@H]7O[C@@H](C)[C@H](O)[C@@H](O)[C@H]7O)CC[C@]6(C)[C@H]5CC[C@]34C)N2C1` (stereo partly specified), the Potency entry was “inactive”.

For `Clc1ccc(CCC(Cn2ccnc2)Sc2c(Cl)cccc2Cl)cc1` (stereo unspecified), the Potency entry is “inactive”.

On to `COc1ccc(OC)c(CC(C)N)c1` (stereo unspecified), for which the Potency entry is “inactive”.

As to `Clc1ccc(-c2ccc(Cl)c(Cl)c2Cl)c(Cl)c1Cl`, the Potency result is “inactive”.

Take `Cn1cc(C2=C(c3cn(C4CCN(Cc5ccccn5)CC4)c4ccccc34)C(=O)NC2=O)c2ccccc21`: the Potency result is “inactive”.

On to `CCN`, for which the Potency result is “inactive”.

Turning to `CCCCCCCCCCCCCN1CC(C)OC(C)C1` (stereo unspecified), the Potency result was “inactive”.

In the case of `N#CCCSCCC#N`, the Potency result is “inactive”.

Turning to `O=C(O)COc1nc(Cl)c(Cl)cc1Cl`, the Potency result is “inactive”.

For `O=C1NCN(c2ccccc2)C12CCN(CC1COc3ccccc3O1)CC2` (stereo unspecified), the Potency result was “inactive”.

On to `c1ccc2cc3c(cc2c1)-c1cccc2cccc-3c12`, for which the Potency result was “inactive”.

In the case of `CCCN(CC)CC1COC2(CCC(C(C)(C)C)CC2)O1` (stereo unspecified), the Potency entry was “inactive”.

Regarding `CC(C)(C)OO`, the Potency entry was “inactive”.

Take `ClC1=C(Cl)C2(Cl)C3C(Cl)C=CC3C1(Cl)C2(Cl)Cl` (stereo unspecified): the Potency result is “inactive”.

In the case of `NNC(=O)c1ccccc1`, the Potency was 1.77 µM (active).

For the compound `Fc1cccc(Cl)c1CCl`, the Potency entry is “inactive”.

For `OC(c1ccc(Cl)cc1)(c1ccc(Cl)cc1)C(Cl)(Cl)Cl`, the Potency result was “inactive”.

`CN(C)c1ccc(N=Nc2ccccc2)cc1`: the Potency was 0.097 µM (active).

`N#CC(Cl)Cl`: the Potency was 47.3 µM (active).

Regarding `c1ccc2c(c1)[nH]c1cnccc12`, the Potency result was “inactive”.

For `Cc1ccc(OP(=O)(Oc2ccccc2)Oc2ccccc2)cc1`, the Potency result is “inactive”.

With `FC(F)(F)c1cccc(C2=CCN(CCc3ccc4ccccc4c3)CC2)c1`, the Potency entry was “inactive”.

Take `BrC(Br)Br`: the Potency entry is “inactive”.

For `Cc1cc(C(F)(C(F)(F)F)C(F)(F)F)ccc1NC(=O)c1cccc(I)c1C(=O)NC(C)(C)CS(C)(=O)=O`, the Potency result is “inactive”.

Regarding `O=[N+]([O-])c1c2ccccc2cc2ccccc12`, the Potency is 19.1 µM (active).

Take `CCCN(CCC)CCc1c[nH]c2ccccc12`: the Potency entry was “inactive”.

For `CC(C)OS(C)(=O)=O`, the Potency entry was “inactive”.

For the compound `N#CNC#N`, the Potency entry was “inactive”.

Regarding `C[C@@H]1O[C@@H](O[C@H]2C[C@@H](O)[C@]3(CO)[C@H]4[C@H](O)C[C@]5(C)[C@@H](C6=CC(=O)OC6)CC[C@]5(O)[C@@H]4CC[C@]3(O)C2)[C@H](O)[C@H](O)[C@H]1O`, the Potency result is “inactive”.

On to `CCOCn1c(-c2ccc(Cl)cc2)c(C#N)c(Br)c1C(F)(F)F`, for which the Potency result was “inactive”.

The next assay in a line: qHTS assay to identify small molecule antagonists of the estrogen related receptor (ERR) signaling pathway - cell viability counter screen (AID 1224818).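 Note: viability measured after 17.5 h of compound exposure.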 The following applies: ERR reporter cell line viability counter screen; series mostly up to 92.2 µM. In short, it runs like this:
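Multiplexed counter screen to separate cytotoxic compounds from true ERR modulators. ERR cells received DMSO-dissolved compounds after a 6 h pre-incubation, were exposed 17.5 h at 37 C, then assayed with CellTiter-Fluor fluorescence.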
`O=C(O)COc1nc(Cl)c(Cl)cc1Cl`: the call was inactive.

As for `O=C1NCN(c2ccccc2)C12CCN(CC1COc3ccccc3O1)CC2` (stereo unspecified), the result was inactive.

With `O=[N+]([O-])c1c2ccccc2cc2ccccc12`, the compound was called inactive.

Regarding `C[C@@H]1O[C@@H](O[C@H]2C[C@@H](O)[C@]3(CO)[C@H]4[C@H](O)C[C@]5(C)[C@@H](C6=CC(=O)OC6)CC[C@]5(O)[C@@H]4CC[C@]3(O)C2)[C@H](O)[C@H](O)[C@H]1O`, the compound was called inactive.

Another assay can be described thus: qHTS assay to identify small molecule antagonists of the estrogen related receptor (ERR) signaling pathway from Tox21 library - cell viability counter screen (AID 1224834). Note: nearly all actives have a fitted effect of over 30% in size. Note: potency is the fitted concentration of half-maximal effect. The following applies: ERR reporter cells viability, CellTiter-Fluor, 17.5 h; series mostly up to 92.4 µM. In short, it runs like this:
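Fluorescence from CellTiter-Fluor gives the viability read-out, taken 30 min after reagent addition. Before that, ERR cells seeded 6 h earlier were incubated with compounds for 17.5 h at 37 C.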
With `CCOC(=O)C1(c2ccccc2)CCN(CCC(C#N)(c2ccccc2)c2ccccc2)CC1`, the Potency entry is “inactive”.

Consider `FC(Cl)(Cl)Cl`, for which the Potency result is “inactive”.

As for `CC(C)CC(C)(c1ccc(O)cc1)c1ccc(O)cc1`, the Potency was 48.7 µM (active).

For the compound `CC(=O)Nc1ccc2c(c1)Cc1ccccc1-2`, the Potency entry was “inactive”.

In the case of `Cc1c(Cl)c(=O)oc2cc(OP(=O)(OCCCl)OCCCl)ccc12`, the Potency entry was “inactive”.

For `CC(C)[C@H](C(=O)OC(C#N)c1cccc(Oc2ccccc2)c1)c1ccc(OC(F)F)cc1` (stereo partly specified), the Potency entry is “inactive”.

Consider `CCOC(=O)OC1=C(c2cc(C)ccc2C)C(=O)NC12CCC(OC)CC2` (stereo unspecified), for which the Potency result is “inactive”.

Turning to `C[C@H]1CC[C@@H]2[C@@H](C)[C@H]3[C@H](C[C@H]4[C@@H]5CC=C6CC(O[C@@H]7O[C@H](CO)[C@H](O)[C@H](O[C@@H]8O[C@H](CO)[C@@H](O)[C@H](O)[C@H]8O)[C@H]7O[C@H]7O[C@@H](C)[C@H](O)[C@@H](O)[C@H]7O)CC[C@]6(C)[C@H]5CC[C@]34C)N2C1` (stereo partly specified), the Potency is 22.4 µM (active).

`Clc1ccc(CCC(Cn2ccnc2)Sc2c(Cl)cccc2Cl)cc1` (stereo unspecified): the Potency is 29.8 µM (active).

Turning to `COc1ccc(OC)c(CC(C)N)c1` (stereo unspecified), the Potency entry was “inactive”.

Take `Clc1ccc(-c2ccc(Cl)c(Cl)c2Cl)c(Cl)c1Cl`: the Potency result is “inactive”.

With `Cn1cc(C2=C(c3cn(C4CCN(Cc5ccccn5)CC4)c4ccccc34)C(=O)NC2=O)c2ccccc21`, the Potency was 11.9 µM (active).

For the compound `CCN`, the Potency result is “inactive”.

Turning to `CCCCCCCCCCCCCN1CC(C)OC(C)C1` (stereo unspecified), the Potency entry is “inactive”.

As for `N#CCCSCCC#N`, the Potency result is “inactive”.

With `O=C(O)COc1nc(Cl)c(Cl)cc1Cl`, the Potency entry is “inactive”.

Turning to `c1ccc2cc3c(cc2c1)-c1cccc2cccc-3c12`, the Potency entry was “inactive”.

Turning to `CCCN(CC)CC1COC2(CCC(C(C)(C)C)CC2)O1` (stereo unspecified), the Potency result was “inactive”.

Consider `CC(C)(C)OO`, for which the Potency entry is “inactive”.

As for `ClC1=C(Cl)C2(Cl)C3C(Cl)C=CC3C1(Cl)C2(Cl)Cl` (stereo unspecified), the Potency was 68.6 µM (active).

For the compound `NNC(=O)c1ccccc1`, the Potency result was “inactive”.

As for `Fc1cccc(Cl)c1CCl`, the Potency entry was “inactive”.

Turning to `OC(c1ccc(Cl)cc1)(c1ccc(Cl)cc1)C(Cl)(Cl)Cl`, the Potency entry is “inactive”.

On to `CN(C)c1ccc(N=Nc2ccccc2)cc1`, for which the Potency was 43.3 µM (active).

For the compound `N#CC(Cl)Cl`, the Potency result was “inactive”.

As for `c1ccc2c(c1)[nH]c1cnccc12`, the Potency entry was “inactive”.

Turning to `Cc1ccc(OP(=O)(Oc2ccccc2)Oc2ccccc2)cc1`, the Potency result was “inactive”.

For `FC(F)(F)c1cccc(C2=CCN(CCc3ccc4ccccc4c3)CC2)c1`, the Potency result is “inactive”.

With `BrC(Br)Br`, the Potency entry was “inactive”.

For `Cc1cc(C(F)(C(F)(F)F)C(F)(F)F)ccc1NC(=O)c1cccc(I)c1C(=O)NC(C)(C)CS(C)(=O)=O`, the Potency result was “inactive”.

`CCCN(CCC)CCc1c[nH]c2ccccc12`: the Potency entry was “inactive”.

On to `CC(C)OS(C)(=O)=O`, for which the Potency entry was “inactive”.

In the case of `N#CNC#N`, the Potency entry was “inactive”.

As to `C[C@@H]1O[C@@H](O[C@H]2C[C@@H](O)[C@]3(CO)[C@H]4[C@H](O)C[C@]5(C)[C@@H](C6=CC(=O)OC6)CC[C@]5(O)[C@@H]4CC[C@]3(O)C2)[C@H](O)[C@H](O)[C@H]1O`, the Potency is 91.9 nM (active) and 84.1 nM (active).

With `CCOCn1c(-c2ccc(Cl)cc2)c(C#N)c(Br)c1C(F)(F)F`, the Potency was 4.86 µM (active).
